Results filed as inconclusive are left out. Where a call stands in place of a potency, no number is given. Activity calls are given as the source filed them. The call rests on the fitted dose curve; in most records, active means well fitted inhibition curve with a large enough effect; inconclusive means small, poorly fitted or top-dose-only effect; inactive means flat fitted curve, though single readings scatter.
The compounds below were run against Calcium and integrin-binding protein 1 (Homo sapiens) (UniProt Q99828) (assay: Primary qHTS for Identification of Calcium Integrin Binding Protein 1 (CIB1) Competitor (AID 1508620;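 further: GST tagged CIB1 binding a fluorescein labelled alphaIIb integrin peptide tracer; top concentration of the series differs between compounds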)). Details: CIB1-GST / FITC-alphaIIb peptide fluorescence polarization; series mostly up to 114 µM.
Calcium and integrin-binding protein 1 (Homo sapiens), sequence (Q99828 whole entry, looked up): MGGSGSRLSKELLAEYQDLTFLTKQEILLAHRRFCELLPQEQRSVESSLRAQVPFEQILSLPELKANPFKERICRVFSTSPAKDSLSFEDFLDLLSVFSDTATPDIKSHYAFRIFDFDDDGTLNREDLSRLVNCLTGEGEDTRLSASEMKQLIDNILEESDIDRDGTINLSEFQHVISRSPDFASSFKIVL
Procedure, shortened: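 Fluorescence polarization competition: CIB1-GST (1 uM final) preincubated with compound 15 min at room temperature, then FITC-labeled alphaIIb peptide (100 nM final) added for another 15 min. Polarization read at Ex 480/Em 540.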

Q: With `CCc1ccc(NC(=O)c2cnn3c(C)cc(-c4ccccc4)nc23)cc1` as the compound, how does the Potency read?
A: Its Potency is “inactive”.

Q: How did the Potency turn out when `COc1ccc(OC)c(C2=Nn3c(nnc3-c3ccccc3O)SC2)c1` was run?
A: The Potency was “inactive”.

Q: How did the Potency turn out when `COc1ccc(C2Nc3ccccc3C(=O)N2Cc2cccc(-c3ccccc3)c2)cc1COc1ccc(NC(C)=O)cc1` (stereo not given) was run?
A: Its Potency is “inactive”.

Q: With `Cc1ccc(CNc2ncnc3ccc(-c4ccc(C(=O)N(C)C)o4)cc23)o1` as the compound, how does the Potency read?
A: Its Potency is “inactive”.

Q: With `O=C(Nc1ccc(F)c(C(F)(F)F)c1)Nc1nnc(-c2ccncc2)o1` as the compound, how does the Potency read?
A: The Potency was “inactive”.

Q: Which Potency does the source give for `Cc1ccc(OCCn2c(CCNC(=O)c3ccc(Cl)cc3)nc3ccccc32)cc1` here?
A: Its Potency is “inactive”.

Q: How did the Potency turn out when `CN(C(=O)c1cn2c(-c3ccc(C(F)(F)F)cc3)cnc2cn1)c1ccc(C#N)cc1` was run?
A: The Potency was “inactive”.

Q: `Nc1ccc(S(=O)(=O)Nc2cccc3cccnc23)cc1` was tested. Which Potency did it give?
A: The Potency was “inactive”.

Q: For `O=C(O)c1ccc2c(c1)C(=O)N([C@H](Cc1ccccc1)C(=O)O)C2=O`, which Potency is on record?
A: The Potency was “inactive”.

Q: Which Potency does the source give for `O=C1c2ccccc2C(=O)N1c1cccc(=O)[nH]1` here?
A: Its Potency is “inactive”.

Q: Which Potency does the source give for `Cc1ccc(NC(=O)c2cnn3c(C)cc(C)nc23)c(C)c1` here?
A: Its Potency is “inactive”.

Q: For `COc1cccc(CC(=O)Nc2nc(-c3ccc4c(c3)CCN4C(=O)c3ccccc3C)c(C)s2)c1`, which Potency is on record?
A: The Potency was “inactive”.

Q: How did the Potency turn out when `NC(=O)c1cccc(C[C@H](C(=O)O)N2C(=O)c3ccc(C(=O)O)cc3C2=O)c1` was run?
A: The Potency was “inactive”.

Q: `Cc1ccc(Cn2ncc3c4sc(C)cc4n(C)c3c2=O)c(C)c1` was tested. Which Potency did it give?
A: The Potency was “inactive”.

Q: With `O=C1c2ccccc2C(=O)N1c1ncccc1O` as the compound, how does the Potency read?
A: The Potency was “inactive”.

Q: `COc1ccc(C[C@H](C(=O)O)N2C(=O)c3ccc(C(=O)O)cc3C2=O)cc1` was tested. Which Potency did it give?
A: Its Potency is “inactive”.

Q: `CC(=O)Nc1sc2c(c1-c1ccc3nc[nH]c3c1)CCNC2` was tested. Which Potency did it give?
A: Its Potency is “inactive”.

Q: Which Potency does the source give for `O=S(=O)(c1ccc2c(c1)OCCO2)N1CCN(S(=O)(=O)c2ccc(F)c(F)c2F)CC1` here?
A: The Potency was “inactive”.

Q: Which Potency does the source give for `O=C(Nc1ccc(-c2nc3ccccc3[nH]2)cc1)c1ccc(Cl)c(Cl)c1` here?
A: Its Potency is “inactive”.

Q: `COc1ccc(CN(Cc2ccccc2)C(=O)c2ccc(OC)cc2O)cc1` was tested. Which Potency did it give?
A: Its Potency is “inactive”.

Q: How did the Potency turn out when `CNc1oc(-c2cccc(Cl)c2)nc1C#N` was run?
A: Its Potency is “inactive”.

Q: With `Cc1c(P(=S)(c2ccccc2)c2ccccc2)c2ccccc2n1Cc1ccccc1` as the compound, how does the Potency read?
A: Its Potency is “inactive”.

Q: For `O=C(NCCc1nc2ccccc2n1CCOc1ccc(Cl)cc1)C1CCCCC1`, which Potency is on record?
A: Its Potency is “inactive”.

Q: For `CN1CCOc2ccc(S(=O)(=O)N3CCN(S(=O)(=O)c4c(F)cccc4F)CC3)cc21`, which Potency is on record?
A: The Potency was “inactive”.

Q: For `Cc1ccc(OCCn2c(CCNC(=O)c3cccc(Br)c3)nc3ccccc32)cc1`, which Potency is on record?
A: Its Potency is “inactive”.

Q: Which Potency does the source give for `CCNC(=O)c1ccc(-c2ccc3ncnc(NCCc4cnc[nH]4)c3c2)o1` here?
A: The Potency was “inactive”.

Q: With `Cc1cc(C)n2ncc(C(=O)NC3CCCCC3)c2n1` as the compound, how does the Potency read?
A: The Potency was “inactive”.

Q: How did the Potency turn out when `COc1cccc(-c2csc(N3CCC(C(N)=O)CC3)n2)c1` was run?
A: Its Potency is “inactive”.

Q: How did the Potency turn out when `Cc1csc(CNc2ncnc3cc(-c4ccc5c(c4)OCO5)ccc23)n1` was run?
A: Its Potency is “inactive”.

Q: How did the Potency turn out when `COc1ccc(-c2ccc3ncnc(NCc4ccc(C)o4)c3c2)cc1OC` was run?
A: The Potency was “inactive”.

Q: How did the Potency turn out when `c1cncc(-c2ccc(CNc3nc(N4CCOCC4)nc4ccccc34)cc2)c1` was run?
A: Its Potency is “inactive”.

Q: With `CC(=O)NC(C)c1cc(F)c2cccnc2c1O` (stereo not given) as the compound, how does the Potency read?
A: The Potency was “inactive”.

Q: For `O=C(CNC(=O)c1ccc(C(F)(F)F)cc1)OC(C(=O)Nc1cc(C(F)(F)F)ccc1Cl)c1ccccc1` (stereo not given), which Potency is on record?
A: The Potency was “inactive”.

Q: For `CCCCC(OC(=O)CNC(=O)c1ccccc1)C(=O)Nc1cc(C(F)(F)F)ccc1Cl` (stereo not given), which Potency is on record?
A: Its Potency is “inactive”.

Q: `N#Cc1ccc(S(=O)(=O)N2CCN(S(=O)(=O)c3ccc4c(c3)OCCO4)CC2)cc1` was tested. Which Potency did it give?
A: Its Potency is “inactive”.

Q: Which Potency does the source give for `S=C(Nc1ccc(Cl)c(Cl)c1)Nc1nnc(-c2ccncc2)o1` here?
A: The Potency was “inactive”.

Q: Which Potency does the source give for `Nc1ncc(S(=O)(=O)N2CCOCC2)s1` here?
A: The Potency was “inactive”.

Q: For `Cc1ccc(OCCn2c(CCNC(=O)c3ccccc3Br)nc3ccccc32)cc1`, which Potency is on record?
A: Its Potency is “inactive”.

Q: For `c1nc(NCc2ccc3c(c2)OCO3)c2cc(-c3ccc4c(c3)OCCO4)ccc2n1`, which Potency is on record?
A: Its Potency is “inactive”.

Q: With `O=C(OCC#CCSc1nnc(-c2ccc3ccccc3c2)o1)c1cccs1` as the compound, how does the Potency read?
A: The Potency was “inactive”.

From PubChem BioAssay (NCATS)
